Records with an inconclusive call do not appear. Where a call stands in place of a potency, no number is given. Active and inactive are the calls of the source. Unless noted, calls follow the shape of the dose curve; as a rule, active = well fitted curve in the direction sought with a large enough effect in the repeat runs; inconclusive = weak or mixed curves; inactive = no such curve, though single readings can be large; an effect the other way counts as inactive or inconclusive.
What was measured:
[1] = qHTS assay for small molecule agonists of the p53 signaling pathway (AID 651631; calls by dose curve; also: nearly all actives have a fitted effect of over 15% in size; also: potency is read from the fitted curve at half-maximal effect)
Outline: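 Read-out is beta-lactamase FRET fluorescence measured 2 h after substrate addition at room temperature, in HCT-116 cells with a p53 response element-driven reporter exposed to compounds for 16 h at 37 °C.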

[2] = qHTS assay for small molecules that induce genotoxicity in human embryonic kidney cells expressing luciferase-tagged ATAD5 (AID 651632); also: nearly all actives have a fitted effect of over 15% in size
Outline: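 Reporter cells (HEK293T) express luciferase-tagged ATAD5, a protein that accumulates after DNA damage. Treat 16 hr at 37C/5% CO2, add Amplite, wait 30 min at RT, and read luminescence.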

[3] = qHTS assay for small molecule agonists of the p53 signaling pathway - cell viability (AID 651633; calls by dose curve;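 also: p53RE-bla HCT reporter cells with a stable beta-lactamase p53 reporter; nearly all actives have a fitted effect of over 30% in size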)
Outline: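 Viability counter-read: CellTiter-Glo luminescence (30 min, room temperature) in the same p53RE-bla plates. These plates had been exposed to compounds for 16 h at 37 C.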

[4] = qHTS assay for small molecules that induce genotoxicity in human embryonic kidney cells expressing luciferase-tagged ATAD5 - cell viability (AID 651634; calls by dose curve; also: nearly all actives have a fitted effect of over 25% in size)
Outline: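 Seeding of 2,000 HEK293T ATAD5-luciferase cells per well preceded pin-tool compound transfer. Plates sat 15.5 hr at 37C under 5% CO2, then fluorescence was read after 30 min with CellTiter-Fluor.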

[5] = qHTS assay for small molecule disruptors of the mitochondrial membrane potential - cell viability (AID 720634; calls by dose curve;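 also: human HepG2 liver cancer cells; nearly all actives have a fitted effect of over 20% in size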)
Outline: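 Measuring cytotoxicity alongside mitochondrial potential, the screen quantified ATP by luminescence in HepG2 cells after 1 hr compound incubation and a 30 min room-temperature CellTiter-Glo step.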

[6] = qHTS assay for small molecule disruptors of the mitochondrial membrane potential (AID 720635); also: potency is read from the fitted curve at half-maximal effect
Outline: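 Mitochondrial membrane potential tracked with Mito-MPS dye, red aggregates (ex 540/em 590 nm) against green monomers (ex 490/em 535 nm). Compound treatment 1 hr at 37C, dye 30 min in HepG2.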

[7] = qHTS assay to test for compound auto fluorescence at 590 nm (red) in HepG2 cells (AID 720674)
Outline: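 1 hr compound incubation on HepG2 cells, 37 C, 5% CO2; plate read ex 540 nm / em 590 nm; intensities reported as Rose Bengal sodium equivalents.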

[8] = qHTS assay to test for compound auto fluorescence at 535 nm (green) in HepG2 cells (AID 720675)
[9] = qHTS assay to test for compound auto fluorescence at 590 nm (red) in HEK293 cells (AID 720679)
Outline: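 Red-channel autofluorescence (Ex/Em 540/590 nm; Rose Bengal sodium reference) was measured after overnight 37C, 5% CO2 exposure of attached HEK293 cells, 2,000 per well in medium with 10% dialyzed FBS.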

[10] = qHTS assay to test for compound auto fluorescence at 535 nm (green) in HEK293 cells (AID 720680)
[11] = qHTS assay to test for compound auto fluorescence at 460 nm (blue) in HEK293 cell free culture (AID 720681)
Outline: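 Blue fluorescence (Ex 405/Em 460 nm, triamterene-equivalent) was read immediately after pin transfer of compound or DMSO into medium (DMEM, 10% FBS) without cells.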

[12] = qHTS assay to test for compound auto fluorescence at 535 nm (green) in HEK293 cell free culture (AID 720682)
Outline: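 Fluorescein serves as the green reference fluorophore; each compound's intrinsic emission at 535 nm (excitation 485 nm) is reported as an equivalent amount of that dye, measured in serum-containing DMEM without cells.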

[13] = qHTS assay to test for compound auto fluorescence at 590 nm (red) in HEK293 cell free culture (AID 720683)
Outline: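 Red-channel autofluorescence of compounds in culture medium (DMEM, 10% FBS), no cells, measured at 540/590 nm. Rose Bengal sodium is the reference fluorophore for equivalence.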

[14] = qHTS assay to test for compound auto fluorescence at 590 nm (red) in HepG2 cell free culture (AID 720684)
Outline: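 Plate contents were MEM with 10% FBS plus test compound or DMSO, no cells. Fluorescence was recorded with 540 nm excitation and 590 nm emission.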

[15] = qHTS assay to test for compound auto fluorescence at 460 nm (blue) in HepG2 cell free culture (AID 720685)
Outline: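 Compound (23 nL) or DMSO pinned into cell-free MEM with 10% FBS; blue fluorescence read at 405/460 nm excitation/emission, expressed as auto-fluorescence equivalency to triamterene.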

[16] = qHTS assay to test for compound auto fluorescence at 535 nm (green) in HepG2 cell free culture (AID 720686)
[17] = qHTS assay to test for compound auto fluorescence at 460 nm (blue) in HepG2 cells (AID 720687)
Outline: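 Blue-channel autofluorescence (Ex/Em 405/460 nm, triamterene-equivalent) was measured after 1 hr compound exposure at 37 C, 5% CO2. Cells were HepG2, plated overnight at 37 C in MEM plus 10% FBS.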

[18] = target: Glucocorticoid receptor (Homo sapiens) (UniProt P04150); experiment: qHTS assay to identify small molecule agonists of the glucocorticoid receptor (GR) signaling pathway (AID 720691; active = well fitted activation curve with a large enough effect in the signal ratio in the repeat runs, not every such curve was filed as active; the % refers to the signal ratio); settings: GR-bla HeLa, beta-lactamase reporter ratio, 18 h; activation: at 62.4 µM (top of the series)
Outline: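 Reporter read-out: fluorescence intensity following 2 h room-temperature LiveBLAzer B/G FRET substrate loading. Prior step: GR-bla HeLa cells held 4 h, then treated 18 h at 37 C.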

[19] = target: Glucocorticoid receptor (Homo sapiens) (UniProt P04150); experiment: qHTS assay to identify small molecule antagonists of the glucocorticoid receptor (GR) signaling pathway (AID 720692; active = well fitted inhibition curve with a large enough effect in the signal ratio in the repeat runs, not every such curve was filed as active; the % refers to the signal ratio)
Outline: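 Dexamethasone (5 nM final) stimulated a stably integrated GRE-beta-lactamase reporter in HeLa cells during 18 h co-incubation with compounds; signal was quantified as fluorescence intensity of B/G FRET substrate after 2 h.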

[20] = qHTS assay to test for compound auto fluorescence at 460 nm (blue) in HEK293 cells (AID 720678)
Outline: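 Blue-channel (Ex/Em 405/460 nm) intensity measured in HEK293 cultures after overnight compound exposure at 37C; signal expressed relative to triamterene. Cells plated 2,000 per well in 10% dialyzed FBS medium and allowed 4-5 hr to attach.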

Chain of Glucocorticoid receptor (Homo sapiens) (P04150 whole entry, looked up): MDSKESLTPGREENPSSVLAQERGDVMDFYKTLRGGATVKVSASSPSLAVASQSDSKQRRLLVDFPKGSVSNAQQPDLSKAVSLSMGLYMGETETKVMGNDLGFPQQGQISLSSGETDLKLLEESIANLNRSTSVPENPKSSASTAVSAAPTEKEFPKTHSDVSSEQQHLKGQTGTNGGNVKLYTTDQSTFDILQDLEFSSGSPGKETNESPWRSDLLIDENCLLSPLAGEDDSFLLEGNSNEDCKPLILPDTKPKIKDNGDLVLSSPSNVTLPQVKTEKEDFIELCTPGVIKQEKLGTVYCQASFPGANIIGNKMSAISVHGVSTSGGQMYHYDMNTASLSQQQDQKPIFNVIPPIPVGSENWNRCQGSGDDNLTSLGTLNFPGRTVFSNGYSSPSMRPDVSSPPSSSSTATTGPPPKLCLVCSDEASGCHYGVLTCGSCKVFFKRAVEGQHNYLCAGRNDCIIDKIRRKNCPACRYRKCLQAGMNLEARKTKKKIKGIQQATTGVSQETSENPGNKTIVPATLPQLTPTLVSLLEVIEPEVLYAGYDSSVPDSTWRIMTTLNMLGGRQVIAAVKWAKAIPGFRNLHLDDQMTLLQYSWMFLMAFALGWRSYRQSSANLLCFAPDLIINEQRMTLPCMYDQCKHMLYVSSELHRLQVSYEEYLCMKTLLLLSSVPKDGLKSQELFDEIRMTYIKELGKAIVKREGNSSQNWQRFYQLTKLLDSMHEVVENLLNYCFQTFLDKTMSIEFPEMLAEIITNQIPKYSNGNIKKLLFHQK

Structure (SMILES)	Potency [1]	Potency [2]	Potency [3]	Potency [4]	Potency [5]	Potency [6]	Potency [7]	Potency [8]	Potency [9]	Potency [10]	Potency [11]	Potency [12]	Potency [13]	Potency [14]	outcome [15]	Potency [16]	outcome [17]	Potency [18]	Potency [19]	Potency [20]
CC(C)CN(C[C@@H](O)[C@H](Cc1ccccc1)NC(=O)O[C@H]1CO[C@H]2OCC[C@H]21)S(=O)(=O)c1ccc(N)cc1	inactive	inactive	inactive	inactive	inactive	inactive	inactive	inactive	inactive	inactive	inactive	inactive	inactive	inactive	inactive	inactive	inactive	inactive	inactive	
CO[C@H]1C[C@H](O[C@H]2[C@H](C)[C@@H](O[C@@H]3O[C@H](C)C[C@H](N(C)C)[C@H]3OC(C)=O)[C@@H](C)C[C@]3(CO3)C(=O)[C@H](C)[C@@H](OC(C)=O)[C@@H](C)[C@@H](C)OC(=O)[C@@H]2C)O[C@@H](C)[C@@H]1OC(C)=O	inactive	inactive	inactive	inactive	inactive		inactive	inactive	inactive	inactive	inactive	inactive	inactive	inactive	inactive	inactive	inactive			inactive
Nc1ccn(C[C@@H](CO)OCP(=O)(O)O)c(=O)n1	inactive	inactive	inactive	inactive	inactive	inactive	inactive	inactive	inactive	inactive	inactive	inactive	inactive	inactive		inactive	inactive	inactive	inactive	
CO[C@H]1O[C@@H]2O[C@@]3(C)CC[C@H]4[C@H](C)CC[C@@H]([C@H]1C)[C@@]24OO3	inactive	inactive	inactive	inactive	inactive	inactive	inactive	inactive	inactive	inactive	inactive	inactive	inactive	inactive	inactive	inactive	inactive	inactive	inactive	inactive
O=C(/C=C/c1cccc(F)c1)NC1CC1	inactive	inactive	inactive	inactive	inactive	inactive	inactive	inactive	inactive	inactive	inactive	inactive	inactive	inactive	inactive	inactive	inactive			
C[N+]1(C)CCN(CC(O)(c2ccccc2)C2CCCCC2)CC1 (stereo unspecified)	inactive	inactive	inactive	inactive	inactive	inactive	inactive	inactive	inactive	inactive	inactive	inactive	inactive	inactive	inactive	inactive	inactive		inactive	inactive
O=C1O[C@H]2[C@H](O)[C@@H]1OC(O)[C@H]2O (stereo partly specified)	inactive	inactive	inactive	inactive	inactive	inactive	inactive		inactive	inactive	inactive	inactive	inactive	inactive	inactive	inactive	inactive	inactive		inactive
Cc1c(N)nc(C(CC(N)=O)NCC(N)C(N)=O)nc1C(=O)NC(C(=O)NC(C)C(O)C(C)C(=O)NC(C(=O)NCCc1nc(-c2nc(C(=O)NCCCN[C@@H](C)c3ccccc3)cs2)cs1)C(C)O)C(O[C@@H]1O[C@@H](CO)[C@@H](O)[C@H](O)[C@@H]1O[C@H]1O[C@H](CO)[C@@H](O)[C@H](OC(N)=O)[C@@H]1O)c1cnc[nH]1 (stereo partly specified)	0.15 µM (active)	inactive	inactive	inactive	inactive	inactive	inactive	inactive	inactive	inactive	inactive	inactive	inactive	inactive	inactive	inactive	inactive	inactive	inactive	inactive
CCOc1ccc(N=C(C)Nc2ccc(OCC)cc2)cc1	inactive	inactive	inactive	inactive	inactive	inactive	inactive		inactive	inactive	inactive	inactive	inactive	inactive	inactive	inactive	inactive			inactive
COC(=O)[C@H]1[C@H]2C[C@@H]3c4[nH]c5cc(OC)ccc5c4CCN3C[C@H]2C[C@H](OC)[C@@H]1OC	inactive	inactive	inactive	inactive	inactive	inactive	inactive	inactive	inactive	inactive		inactive	inactive	inactive		inactive		inactive	inactive	
C=C[C@]1(C)C[C@@H](OC(=O)CO)[C@]2(C)[C@H](C)CC[C@]3(CCC(=O)[C@H]32)[C@@H](C)[C@@H]1O	inactive	inactive	inactive	inactive	inactive	inactive	inactive	inactive	inactive	inactive	inactive	inactive	inactive	inactive	inactive	inactive	inactive	inactive	inactive	inactive
CCC(CN)CC(C)CCNCC(O)CNCC(C)CC(CC)CN (stereo unspecified)	inactive	inactive	inactive	inactive	inactive	inactive	inactive	inactive	inactive	inactive	inactive	inactive	inactive	inactive	inactive	inactive	inactive	inactive	inactive	inactive
CN[C@@H]1CCc2[nH]c3ccc(C(N)=O)cc3c2C1	inactive	inactive	inactive	inactive	inactive	inactive	inactive		inactive	inactive	inactive	inactive	inactive	inactive	inactive	inactive	inactive	inactive	inactive	inactive
O=C(NCCNCC(O)COc1ccc(O)cc1)N1CCOCC1 (stereo unspecified)	inactive	inactive	inactive	inactive	inactive	inactive	inactive	inactive	inactive	inactive	inactive	inactive	inactive	inactive	inactive	inactive	inactive		inactive	inactive
Cc1onc(-c2ccccc2)c1C(=O)N[C@@H]1C(=O)N2[C@@H]1SC(C)(C)[C@@H]2C(=O)O	inactive	inactive	inactive	inactive	inactive	inactive	inactive	inactive	inactive	inactive	inactive	inactive	inactive	inactive	inactive	inactive	inactive	inactive	inactive	
CCOC(=O)CCC(=O)O[C@H]1[C@H](O[C@@H]2[C@@H](C)[C@H](O[C@H]3C[C@@](C)(OC)[C@@H](O)[C@H](C)O3)[C@@H](C)C(=O)O[C@H](CC)[C@@](C)(O)[C@H](O)[C@@H](C)C(=O)[C@H](C)C[C@@]2(C)O)O[C@H](C)C[C@@H]1N(C)C	inactive	inactive	inactive	inactive	inactive	inactive	inactive	inactive	inactive	inactive	inactive	inactive	inactive	inactive	inactive	inactive	inactive		inactive	inactive
COc1cc(S(C)=O)ccc1-c1nc2ncccc2[nH]1 (stereo unspecified)	inactive	inactive	inactive	inactive	inactive	inactive	inactive	inactive	inactive	inactive	inactive	inactive	inactive	inactive	inactive	inactive	inactive		inactive	inactive
O=C[C@H](O)[C@@H](O)[C@H](O[C@H]1O[C@H](CO)[C@@H](O[C@H]2O[C@H](CO)[C@@H](O)[C@H](O)[C@H]2O)[C@H](O)[C@H]1O)[C@H](O)CO	inactive	inactive	inactive	inactive	inactive	inactive	inactive	inactive	inactive	inactive	inactive	inactive	inactive	inactive	inactive	inactive		inactive		inactive
O=P(O)(O)OC(Cn1cncn1)(Cn1cncn1)c1ccc(F)cc1F	inactive	inactive	inactive	inactive	inactive	inactive	inactive	inactive	inactive	inactive	inactive	inactive	inactive	inactive	inactive	inactive	inactive	inactive		
C[C@@H]1C/C=C/C=C/C=C/C=C/[C@H](O[C@@H]2O[C@H](C)[C@@H](O)[C@H](N)[C@@H]2O)C[C@@H]2O[C@](O)(C[C@@H](O)C[C@H]3O[C@@H]3/C=C/C(=O)O1)C[C@H](O)[C@H]2C(=O)O	inactive	inactive	inactive	inactive	inactive	inactive	inactive		inactive	inactive	inactive	inactive	inactive	inactive	inactive	inactive	inactive	inactive	inactive	inactive
CCC(=O)OCC(=O)[C@@]1(OC(=O)CC)[C@H](C)C[C@H]2[C@@H]3CCC4=CC(=O)C=C[C@]4(C)[C@@]3(F)[C@@H](O)C[C@@]21C	inactive	inactive	inactive	inactive	inactive	29.8 µM (active)	inactive	inactive	inactive	inactive	inactive	inactive	inactive	inactive		inactive	inactive			
CC[N+](C)(C)Cc1ccccc1Br	inactive	inactive	inactive	inactive	inactive	inactive	inactive	inactive	inactive	inactive	inactive	inactive	inactive	inactive	inactive	inactive	inactive	inactive	inactive	inactive
CCCCCCCCCCCCCCCC(=O)OC[C@@H](COP(=O)([O-])OCC[N+](C)(C)C)OC(=O)CCCCCCCCCCCCCCC	inactive	inactive	inactive	inactive	inactive	inactive	inactive		inactive	inactive	inactive	inactive	inactive	inactive	inactive	inactive	inactive	inactive	inactive	inactive
CO[C@H]1[C@@H](O)[C@H](N)[C@@H](O[C@H]2O[C@H]([C@H](C)N)CC[C@H]2N)[C@H](O)[C@@H]1N(C)C(=O)CN	inactive	inactive	inactive	inactive	inactive	inactive	inactive	inactive	inactive	inactive	inactive	inactive	inactive	inactive	inactive	inactive	inactive	inactive	inactive	inactive

From PubChem BioAssay (Tox21)
